Laboratory results: the supplement of paper PMC13380429

How the values were obtained:
[1] = tested on: Vero E6 infected with SARS-CoV-2; test: morphology score (similarity to uninfected cells); higher = more like uninfected cells; settings: 24 h
[2] = tested on: Vero E6 infected with SARS-CoV-2; test: SARS-CoV-2 infection rate relative to infected DMSO; higher = more infection, active = 60 or less; settings: 24 h

| SMILES | morphology score [1] | SARS-CoV-2 infection rate [2] |
| --- | --- | --- |
| CS(=O)(=O)Nc1c(O)ccc2c1CCC[C@H]2C1=NCCN1 (10 µM) | 0.0346 | 110% (inactive) |
| CCCCCCCCCCC[C@@H](C[C@@H]1OC(=O)[C@H]1CCCCCC)OC(=O)[C@H](CC(C)C)NC=O [orlistat] (10 µM) | 0.226 | 100% (inactive) |
| C=CCNc1nc(NCC=C)nc(N2CCN(C(c3ccc(F)cc3)c3ccc(F)cc3)CC2)n1 [almitrine] (10 µM) | 0.136 | 101% (inactive) |
| C/C(=N\Nc1nnc2c(n1)[nH]c1c(C)cccc12)c1ccccn1 (10 µM) | 0.01 | 107% (inactive) |
| CO[C@H]1/C=C/O[C@@]2(C)Oc3c(C)c(O)c4c(O)c(c(/C=N/N5CCN(C)CC5)c(O)c4c3C2=O)NC(=O)/C(C)=C\C=C\[C@H](C)[C@H](O)[C@@H](C)[C@@H](O)[C@@H](C)[C@H](OC(C)=O)[C@@H]1C [rifampin] (0.833333 µM) | -0.0289 | 112% (inactive) |
| CCn1c2ccccc2c2cc(CNC)ccc21 (10 µM) | 0.514 | 56% (active) |
| CNC[C@H](O)[C@@H](O)[C@H](O)[C@H](O)CO [meglumine] (10 µM) | -0.00131 | 104% (inactive) |
| Cc1c(C(=O)Nc2ccc(N3C[C@@H](C)O[C@@H](C)C3)nc2)cccc1-c1ccc(OC(F)(F)F)cc1 [sonidegib] (10 µM) | -0.0039 | 108% (inactive) |
| Cc1cc(C)nc(NS(=O)(=O)c2ccc(NC(=S)NC(=O)COc3ccc(Br)cc3Cl)cc2)n1 (10 µM) | 0.0709 | 108% (inactive) |
| CO[C@@]1(NC(=O)C(C(=O)O)c2ccc(O)cc2)C(=O)N2C(C(=O)O)=C(CSc3nnnn3C)CO[C@@H]21 (stereo partly specified) [moxalactam] (10 µM) | -0.0497 | 110% (inactive) |
| C(#CCN1CCCC1)CN1CCCC1 [tremorine] (10 µM) | 0.107 | 96% (inactive) |
| CCN(CC)CCOc1ccc2c(c1)C(=O)c1cc(OCCN(CC)CC)ccc1-2 [tilorone] (0.833333 µM) | 0.187 | 105% (inactive) |
| Cc1cn2nc([C@@H]3CCCCN3C(=O)c3cc(Cl)ccc3NS(C)(=O)=O)cc2nc1N1CC[C@H](N)C1 [presatovir] (10 µM) | 0.215 | 89% (inactive) |
| OCC(Br)(Br)Br [tribromoethanol] (10 µM) | -0.0304 | 118% (inactive) |
| CN(C)C(=O)Oc1ccc[n+](C)c1 [mestinon] (10 µM) | 0.0902 | 121% (inactive) |
| Nc1n[nH]c2nnc(-c3c(-c4ccccc4)nn4ccccc34)cc12 (10 µM) | 0.264 | 103% (inactive) |
| O=C(Nc1ccc(S(=O)(=O)Nc2nccs2)cc1)C(c1ccccc1)c1ccccc1 (10 µM) | -0.0899 | 105% (inactive) |
| CC[C@]12CCCN3CCc4c(n(c5ccccc45)C(=O)C1)[C@@H]32 [vinburnine] (10 µM) | -0.0662 | 99.5% (inactive) |
| CCOC(=O)Nc1ccc2c(c1)N(C(=O)CN(CC)CC)c1ccccc1CC2 (10 µM) | 0.0358 | 101% (inactive) |
| Oc1cc2c(cc1O)[C@H]1c3ccccc3CN[C@@H]1CC2 (racemic) [dihydrexidine] (10 µM) | -0.0209 | 101% (inactive) |
| CC(=O)c1c(O)cc(C)oc1=O [dehydroacetic-acid] (10 µM) | 0.121 | 93.5% (inactive) |
| CN(CCc1ccc(Cl)c(Cl)c1)CCN1CCCC1 (10 µM) | 0.355 | 74.5% (inactive) |
| CCCCCCCCc1ccc(CCC(N)(CO)CO)cc1 [fingolimod] (10 µM) | 0.717 | 26.5% (active) |
| Cc1c(C)c2c(c(C)c1OC(=O)CCC(=O)O)CC[C@@](C)(CCC[C@H](C)CCC[C@H](C)CCCC(C)C)O2 [D-alpha-tocopheryl-succinate] (10 µM) | 0.0385 | 101% (inactive) |
| COc1cc2ncnc(Nc3ccc(F)c(Cl)c3)c2cc1OCCCN1CCOCC1 [gefitinib] (10 µM) | -0.249 | 112% (inactive) |
| CC1(C)Cc2c(-c3ccccc3)c(-c3ccc(Cl)cc3)c(CC(=O)O)n2C1 [licofelone] (10 µM) | 0.31 | 105% (inactive) |
| c1ccc2c(-c3cnn4cc(-c5ccc(N6CCNCC6)cc5)cnc34)ccnc2c1 (10 µM) | -0.0877 | 108% (inactive) |
| O=C(Nc1cc(C(F)(F)F)cc(C(F)(F)F)c1)c1cc(Cl)ccc1O [IKK-2-inhibitor-V] (10 µM) | -0.2 | 104% (inactive) |
